DT40 TDP1 no CPT = qHTS for Inhibitors of human tyrosyl-DNA phosphodiesterase 1 (TDP1): qHTS in cells in absence of CPT. DT40 Tdp1-/- hTDP1 cells, no CPT, ATP luminescence, 48 h. Potency, µM (series often up to 46.2 µM), for the others: top-dose activity change, negative = growth inhibition, most hits filed as inhibitors. actives 15% (n = 420,000); note: % is set by controls: 0 for no effect and ±100 for the full control effect; nearly all actives have a fitted effect of over 55% in size
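Chicken DT40 Tdp1-/- cells complemented with human TDP1, screened without camptothecin (DMSO vehicle only), 400 cells/well. Compounds pin-transferred, cells incubated at 37 °C for at least 48 hr. Growth read as ATP-dependent luminescence (CellTiter-Glo, 30 min at RT).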
TGFb SMAD3 inh = blocks TGF-b signaling; AID 588855; HepG2 CAGA-GFP TGF-b/SMAD3 reporter, GFP fluorescence, 18 h; TGF-beta stimulated, 500 pg/mL final; Potency, µM (series often up to 46.1 µM), for inactives: at the highest dose activity, negative = inhibition, actives largely listed as inhibitors; actives 1.2% (n = 410,000); note: % is set by controls: 0 for no effect and ±100 for the full control effect; nearly all actives have a fitted effect of over 65% in size
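Per well, imaged GFP fluorescence of HEPG2 CAGA-GFP cells gives the signal; cells get compound, then TGF-beta (500 pg/mL final), 18 h at 37 degrees C; %Activity versus -TGF-beta and +DMSO controls.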
HT1080NT lethal = kills 2HG-producing HT-1080-NT fibrosarcoma cells; HT-1080-NT fibrosarcoma viability, CellTiter-Glo ATP luminescence, 48 h; Potency, µM (doses to about 46.1 µM), for the others: at the top dose activity, negative = less viability, usual class: cytotoxic; actives 1.6% (n = 360,000);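 note: NT is the 2HG producing partner of a matched IDH1 knockdown line; 0% = DMSO-treated cells and -100% = media-only wells without cells; nearly all actives have a fitted effect of over 55% in size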
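Toxicity toward the 2HG-producing NT line was scored as %Activity, normalised to DMSO and no-cell wells, from CellTiter-Glo luminescence after 48 hours' treatment.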
HepG2 tox = counter-screen for TGF-b inhibitors: cytotoxicity in HepG2 cells. HepG2 CAGA-GFP viability, ATP luminescence, 18 h. Potency, µM (doses to about 46.1 µM), inactives show top-dose activity change, negative = cytotoxicity, actives largely listed as cytotoxic. actives 0.76% (n = 410,000). AID 588856
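HepG2 CAGA-GFP cells (1000/well, DMEM with 1% FBS) received compound, then TGF-beta at 500 pg/mL final, and were incubated 18 hours at 37 degrees C. Viability was read by CellTiter-Glo luminescence. Media-only wells were set as complete cell-killing and DMSO as no toxicity.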
DT40 TDP1 CPT = growth inhibition of DT40 Tdp1-/-;hTDP1 cells with camptothecin (screen for TDP1 inhibitors) | Potency, µM (highest dose often 46.2 µM), for the others: top-dose activity change, negative = growth inhibition, hits mostly inhibitors | chicken DT40 Tdp1-/-;hTDP1 cells + 20 nM CPT, ATP luminescence, 48 h | actives 12% (n = 420,000); note: % is set by controls: 0 for no effect and ±100 for the full control effect; nearly all actives have a fitted effect of over 55% in size
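Chicken DT40 Tdp1-/- cells stably complemented with human TDP1 were seeded at 400 cells/well in medium containing 20 nM camptothecin, exposed to pin-transferred compounds, and grown at 37 °C for at least 48 hr. Viability was read as ATP luminescence.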
HT1080 IDH1KD tx = toxicity to HT-1080 IDH1 knockdown cells (counter line) | HT-1080 IDH1 knockdown viability, ATP luminescence, 48 h | Potency, µM (series often up to 46.1 µM), for the others: at the highest dose activity, negative = toxicity, actives largely listed as cytotoxic | actives 2% (n = 360,000) | AID 686971;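 note: 0% = DMSO wells and -100% = cell-free medium wells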
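After a 2 h attachment period, IDH1KD HT-1080 cells took pin-transferred compound for 48 h at 37 °C; ATP-based luminescence after 10 min room-temperature reagent incubation reported viability.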
Starred values were filed as active, the others as inactive; ? = inconclusive; . = no result shown; [ ] = remark or other dose. An excerpt weighted towards active compounds, which were near 17% of everything screened. Calls come from the whole dose curve; as a rule, active = well fitted curve in the direction sought with a large enough effect; inconclusive = small, poorly fitted or top-dose-only effect, or another doubt; inactive = no such curve, though single readings can be large; an effect the other way counts as inactive or inconclusive. Potency is the fitted concentration of half-maximal effect.

SMILES	DT40 TDP1 no CPT	TGFb SMAD3 inh	HT1080NT lethal	HepG2 tox	DT40 TDP1 CPT	HT1080 IDH1KD tx
CCCCNC(=O)c1nc(C2CCNCC2)oc1-c1ccccc1	?	.	-0.7%	.	?	-1.0%
Cc1nc2c(C(=O)O)cnn2c(C)c1Cc1ccccc1	-8.9%	15.5%	.	8.3%	-9.4%	.
O=c1ccccn1CCOc1ccccc1Cl	6.0%	-5.1%	-0.6%	-4.2%	2.2%	17.8%
CC1(C(=O)NCc2cccc3ccccc23)CCN1Cc1ccc2ccccc2c1 (stereo not drawn)	18.4µM*	?	?	-62.7%	18.4µM*	?
Cn1nc(C(C)(C)C)cc1C(=O)N1CCCCC1c1cc(C(=O)Nc2ccc3c(c2)OCO3)no1 (stereo not drawn)	4.61µM*	-11.8%	-24.2%	-17.4%	18.4µM*	?
COc1ccc2[nH]c(=O)c(CNc3cccc(C)c3)cc2c1	11.6µM*	-8.5%	0.7%	-2.4%	13µM*	-13.2%
CCCCN1C(=O)C(CC(=O)NCCc2ccccn2)CC(C(=O)N(CC)CC)=C1C (stereo not drawn)	-19.0%	16.2%	-7.5%	-1.5%	-2.4%	8.9%
CC1(C(=O)NCc2cccc3ccccc23)CCN1Cc1ccccc1OC(F)F (stereo not drawn)	14.6µM*	?	?	-40.8%	20.6µM*	?
CCc1ccc(NC(=O)CCCOc2cc(=O)n(C)c3ccccc23)cc1	?	0.4%	0.0%	-36.1%	?	-5.6%
N#Cc1c(N2CCN(C(=O)c3ccccc3)CC2)nc(-c2ccccc2)c2c1CCCC2	?	?	?	-4.1%	?	?
C/C(=N\NC(=O)Cc1ccccc1)c1cccs1	1.7%	-2.2%	2.1%	-2.4%	-5.6%	-6.3%
CSc1ccc2c(c1)C(N1CCN(C)CC1)Cc1ccc(F)cc1S2 (stereo not drawn)	16.4µM*	?	?	-130.5%	?	?
CC(C)c1ccc(OCC(=O)NNC(=S)NC(=O)c2cccs2)c(Br)c1	23.1µM*	-5.3%	5.6%	40.6%	18.4µM*	9.9%
O=c1c(S(=O)(=O)c2ccccc2)cn(Cc2ccc(F)cc2)c2cc(N3CCCCC3)c(F)cc12	?	21.8%	.	1.9%	?	.
CC[C@@]1(c2ccccc2)NC(=O)N(C)C1=O	?	.	.	.	-71.4%	.
Cc1ccc2cc(C)c3nnc(SCC(=O)N4CCN(C(=O)c5ccco5)CC4)n3c2c1	?	-12.6%	-13.5%	-17.5%	-26.8%	-0.9%
O=C1SCCN1N=Cc1ccc([N+](=O)[O-])o1	18.4µM*	?	?	-52.3%	8.2µM*	-4.8%
COc1cc(Cl)c(CN2CCCC(CO)(Cc3cccc(Cl)c3)C2)cc1OC (stereo not drawn)	?	?	-26.2%	-58.2%	18.4µM*	-25.3%
Cn1nc(C(C)(C)C)cc1C(=O)N1CCCC(c2cc(C(=O)Nc3ccccc3Cl)no2)C1 (stereo not drawn)	23.1µM*	-11.2%	-15.6%	-25.5%	?	-19.7%
COCCn1c(=O)c(-c2cccs2)nc2cnc(Oc3ccc(OC)cc3)nc21	25.9µM*	.	.	.	?	.
O=C(Cc1ccccc1)NCc1ccncc1	17.2%	3.5%	7.0%	0.2%	-5.2%	5.7%
O=c1[nH]c(SCCOc2ccccc2F)nc2ccccc12	6.51µM*	6.9%	-20.9%	-3.3%	2.2%	-5.1%
COc1cccc(CC(=O)OCC(=O)NCCc2ccc(F)cc2)c1	13.0%	-1.1%	0.8%	2.8%	6.5%	6.3%
CCOC(=O)N1CCN(S(=O)(=O)c2ccc(OC)c(Cl)c2)CC1	-22.6%	0.0%	9.0%	-4.4%	-8.2%	13.3%
CC(=O)Nc1ccc(S(=O)(=O)NCc2ccncc2)cc1	9.2µM*	6.0%	0.0%	-14.1%	9.2µM*	-9.7%
SMILES	DT40 TDP1 no CPT	TGFb SMAD3 inh	HT1080NT lethal	HepG2 tox	DT40 TDP1 CPT	HT1080 IDH1KD tx
Cn1cc(/C=C/c2cc[n+](C)cc2)c2cc(F)ccc21	0.581µM*	124.5%	?	-23.4%	0.517µM*	?
COc1ccc([C@H]2C[C@@H](n3cc(COC(=O)c4ccccc4)nn3)[C@H](O)CN2Cc2cccs2)cc1	?	5.0%	13.9%	4.7%	?	16.6%
Cc1nc2c(C(=O)NCc3ccccc3)cnn2c(C)c1Cc1ccc(F)cc1	8.2µM*	-1.3%	.	-13.7%	7.31µM*	.
Cn1cc(C2NC(=O)c3ccccc3N2)c2ccccc21 (stereo not drawn)	1.64µM*	-11.7%	4.61µM*	0.7%	1.16µM*	8.2µM*
CN1CCN(CCCNC(=O)CCc2nnc3n(Cc4ccccc4Cl)c(=O)c4ccccc4n23)CC1	-0.3%	8.2%	-1.2%	1.9%	-18.3%	1.8%
COc1cc(/C=C/c2cc[n+](C)c3ccccc23)cc(OC)c1OC	-9.0%	7.0%	.	9.6%	-14.1%	.
COc1ccc(NC(=O)C(c2cccc3ccccc23)n2c(=O)c(-c3ccco3)nc3ccccc32)cc1 (stereo not drawn)	-29.6%	.	7.7%	.	?	12.5%
c1ccc(CNc2cc(-c3cccnc3)ncn2)cc1	-14.5%	.	.	.	-5.8%	.
Cc1cc(C)c(C)c(S(=O)(=O)N2CCC(C(=O)NNC(=O)c3ccccc3O)CC2)c1C	16.4µM*	6.4%	-21.4%	-14.0%	?	?
Cc1ccc(-c2nnc(SCC(=O)N3CC(C)CC(C)C3)o2)cc1C (stereo not drawn)	20.6µM*	-4.1%	7.1%	-1.7%	25.9µM*	3.9%
Cc1ccc(C)c(NC(=O)CN(C)C(=O)CSC(C)C(=O)Nc2cc(C)on2)c1 (stereo not drawn)	-10.3%	-1.6%	-7.1%	0.0%	-2.0%	-4.7%
O=C(CCCN1C(=O)c2cccc3cccc(c23)C1=O)N1CCN(c2ccccn2)CC1	?	1.7%	14.9%	-4.3%	?	7.8%
OCC1(CCc2ccccc2)CCN(Cc2cccn2-c2cccnc2)CC1	?	0.0%	1.5%	-13.8%	-3.9%	0.0%
COc1ccc(-c2nc(CCNC(=O)c3ccccc3)cs2)cc1OC	23.1µM*	-15.5%	.	-9.1%	23.1µM*	.
Cc1ccc2nc(-c3ccc(C)s3)c(Nc3ccc4c(c3)OCCO4)n2c1	?	-4.5%	.	-16.9%	23.1µM*	.

Assay outcomes (PubChem)
